KLF5 inhibitor: suppresses KLF5 promoter-driven expression. DLD-1 KLF5 promoter-luciferase reporter, luminescence. inhibition, % at 5 µM. 0.23% of 290,000 active. AID 1700;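 active = inhibition above a per-plate limit of that plate's mean compound inhibition plus 3 SD, cut at about 60% in these data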;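 note: 0% = DMSO wells and 100% = LY294002 at 200 µM; higher means less KLF5 promoter-driven luciferase light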
BaF3 tox: counter-screen for JAK2V617F inhibitors: parental Ba/F3 viability inhibitors; CellTiter-Glo ATP luminescence; inhibition, % at 5.6 µM; 1.1% of 220,000 active;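 active = inhibition above a per-campaign cutoff, the mean inhibition of all tested compounds plus 3 SD, cut at about 27% in these data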;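 note: 0% = DMSO wells and 100% = JAK Inhibitor I control wells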
IEC-6 cytotox: IEC-6 cytotoxicity, counter-screen for KLF5 inhibitors; 0.78% of 290,000 active; inhibition, % at 5 µM; luminescence viability; in the data active = inhibition above about 22%;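 note: 0% = plate median of test compound wells and 100% = cytotoxic reference compound wells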
aSyn UTR inh: MLPCN primary screen, SNCA 5' untranslated region; alpha-synuclein 5'UTR reporter, inhibitor activity; inhibition, % (tested at 7.5 µM); 0.82% of 300,000 active; AID 1813; in the data active = inhibition above about 60%;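 note: H4 neuroglioblastoma cells stably carrying SNCA 5'UTR luciferase fusion; 0% = DMSO wells and 100% = positive control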
Ba/F3 V617F tox: loss of viability in JAK2V617F-driven Ba/F3 cells; Ba/F3 EpoR-JAK2V617F viability, ATP luminescence; inhibition, % at 5.6 µM; 1.1% of 220,000 active;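 active = inhibition above the campaign mean plus 3 SD over all tested compounds, cut at about 24% in these data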;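 note: cytokine-independent growth of Ba/F3 cells driven by EpoR plus mutant JAK2; 0% = DMSO-treated cells and 100% = JAK inhibitor I control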
APP transl inh: APP translation inhibition | 0.82% of 190,000 active | SH-SY5Y APP 5'UTR-luciferase reporter, luminescence | inhibition, % at 2 µM | AID 1285;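 active = inhibition above a set limit, derived from the sample mean plus 3 SD, cut at about 45% in these data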
Active calls of the source: *; . = not tested or not shown; ! = a repeat was not active. Most compounds without a hit are left out; they make up all but 2.1% or so of the library.

SMILES	KLF5 inhibitor	BaF3 tox	IEC-6 cytotox	aSyn UTR inh	Ba/F3 V617F tox	APP transl inh
Cc1nc2ccccc2c(=O)n1/N=C/c1cccs1	-77	-3	0	-79	0	53*
Cc1ccc(SC2=C(C(=O)O)CCCC2)cc1	-9	.	-7	4	.	.
COc1ccc(CCn2nnc(-c3ccc(NC(C)=O)c(Cl)c3)n2)cc1	-3	59*	-6	16	-3	-4
O=C(c1ccccc1)N1C(=O)C(c2ccccc2)Oc2ccccc21 (configuration not stated)	-9	-1	3	82*	0	.
CCOC(=O)c1sc2nc(CSc3ccccc3)nc(N3CCCN(C)CC3)c2c1C	17	2	4	78*	5	18
CC(C)CCn1c(=O)c2sccc2n2c(CCCC(=O)N3CCN(c4ccccn4)CC3)nnc12	4	.	7	3	.	.
Cc1csc(N/N=C/c2ccccn2)n1	-57	5	-8	69*	4	-127
C/C(CC(C)(C)C1CCCCC1)=N\NC(N)=S	19	73*	8	-76	80*	-3
CCOC(=O)c1c(C)[nH]c(C(=O)COC(=O)/C=C/c2ccc(OC(F)F)cc2)c1C	-12	65*	-2	-2	9	3
Cc1cc(N2CCCC2=O)cc(C)c1S(=O)(=O)NCCOc1ccc(C(C)(C)C)cc1	-38	36*	-2	6	22	-8
CCOC(=O)N1CCN(C(=O)c2cn(CC)c3cc(N4CCN(C)CC4)c(F)cc3c2=O)CC1	-3	79*	-1	7	-2	-5
CN(C)S(=O)(=O)c1ccc(C(=O)Nc2nnc(-c3ccc4c(c3)CCCC4)o2)cc1	-47	1	0	69*	-3	-17
CCN(CC)c1ccc2c(-c3ccc(S(=O)(=O)O)cc3S(=O)(=O)[O-])c3ccc(=[N+](CC)CC)cc-3oc2c1	-14	.	9	80*	.	.
O=S1(=O)N=C(N2CCN(Cc3ccccc3)CC2)c2ccccc21	-5	60*	9	-6	-4	2
Cc1nc(C(=O)NNC(=O)c2ccc(Cl)cc2)c(C(F)(F)F)o1	2	31*	8	28	-4	.
COc1ccc(/C=N/N(C)C2=NCCN2)c(OC)c1OC	-15	.	3	10	.	.
Cc1ccc(/C=C2\SC(=S)N(CCCC(=O)NNC(=O)c3ccccc3O)C2=O)cc1	29	-2	-5	107*	1	.
CCOc1ccc(-c2cnc3ccccc3n2)cc1	27	-1	3	92*	-3	.
CCC(=O)NC(=S)NNC(=O)c1ccc(OC)cc1	-23	4	0	19	2	-12
CCc1ccccc1NC(=S)NN	-4	3	-1	-7	0	92*
C/C(=N\NC(=O)C(c1ccccc1)c1ccccc1)c1ccccn1	13	12	-2	80*	5	69*
COc1ccc(Cc2[nH]n3c(=O)cc(C(C)C)nc3c2-c2ccccc2)cc1	13	4	4	72*	3	13
CCN(CC)c1ccc(Nc2cc3n(c(=O)n2)CCc2cc(OC)c(OC)cc2-3)cc1	-60	.	3	74*	.	.
Nc1nc2c(ncn2C2C[C@H](O)[C@@H](CO)O2)c(=O)[nH]1 (some centres not stated)	.	.	.	-1	.	.
O=C(COc1ccc(S(=O)(=O)Nc2ccccc2)cc1)NCc1ccncc1	-3	54*	-5	38	-5	14
SMILES	KLF5 inhibitor	BaF3 tox	IEC-6 cytotox	aSyn UTR inh	Ba/F3 V617F tox	APP transl inh
CC(=O)N1CCc2c(sc(NC(=O)c3ccc4c(c3)OCCO4)c2C#N)C1	-21	6	2	-56	-2	59*
O=[N+]([O-])c1cc(CN2CCOCC2)c2cccnc2c1O	-1	8	-6	.	5	5
CN(C)CCCN(Cc1cc2cc3c(cc2[nH]c1=O)OCO3)C(=S)Nc1ccccc1	3	7	1	-51	4	-1
CS(=O)(=O)c1ccccc1-c1nnc(NC(=O)c2ccc3ncsc3c2)o1	.	.	.	-8	.	.
O=C(N/C(=C\c1ccccc1)C(=O)N1CCCCC1)c1ccc(Br)o1	-16	.	5	-3	.	.
CCOc1ccc(N(C)Cc2cc(=O)oc3ccc(OCC)cc23)cc1	-8	.	0	-7	.	.
CCN(c1ccc(NC(=O)c2ccc(Cl)nc2)cc1)C(C)C	17	69*	69*	18	77*	60*
Cc1cc(C)c(C#N)c(SCC(O)COc2ccc(Br)cc2)n1 (configuration not stated)	4	.	-6	-19	.	.
COc1ccc(/C=C/c2ccc3c(Br)ccc(O)c3n2)cc1	-95	.	6	-151	.	.
Cc1c(N)cc[n+](CC(=O)c2ccccc2)c1C	-2	63*	0	-12	81*	20
CN(C)c1ccc(CNc2nc3ccccc3s2)cc1	64*	.	-7	80*	.	.
COc1ccc(NC(=O)CC2SC(=N)N(c3ccccc3)C2=O)c(OC)c1 (configuration not stated)	-29	2	5	-5	-3	13
CCCOc1ccc2cc(-c3ccccn3)c(=O)oc2c1	-7	4	4	77*	2	-123
C(#Cc1ccccc1)CN1CCCCC1	-4	1	2	-6	-4	5
O=C(NCc1ccccc1)c1cccc(COc2ccc3c(c2)CCC3)c1	-85	4	8	17	2	-105
COc1cccc(-c2nc(CS(=O)(=O)CC(=O)Nc3cc(OC)ccc3OC)c(C)o2)c1	-15	.	-5	20	.	.
Cn1c(/C=C/c2ccccc2)nc2ccccc21	-58	8	6	39	2	-65
CNc1cc(C)nc(-n2nc(C)cc2C)n1	7	2	-3	-14	-2	27
CCCS(=O)(=O)Nc1ccc2cn[nH]c2c1	0	4	-1	5	1	10
CCC(=O)NC1CCN(C(=S)NC)CC1	1	62*	-12	-1	-6	6
COc1ccc(-c2cc(C)no2)cc1S(=O)(=O)N(C)c1ccc(C)c(C)c1	-21	.	3	28	.	.
Cc1cc[n+](-c2ccccc2)c2ccccc12	-6	65*	4	-39	68*	-13
O=C(Nc1ccc2oc(=O)ccc2c1)c1ccc(-c2cccc([N+](=O)[O-])c2)o1	22	-1	6	92*	10	.
O=C(NCCC1CCCCN1S(=O)(=O)c1ccccc1)C(=O)NCc1cccnc1 (configuration not stated)	.	.	.	19	.	.

Screening data from PubChem.
